Reference: PubChem BioAssay (Tox21)
Inconclusive results are not listed. Values without a mark were called inactive. Calls of active or inactive are those of the source. Calls follow the shape of the dose curve; as a rule, active = well fitted cell-killing curve with a large enough effect in the repeat runs; inconclusive = weak or mixed curves, or effect the other way; inactive = flat fitted curve, though single readings scatter.

Test: qHTS assay to identify small molecule antagonists of the androgen receptor (AR) signaling pathway using the MDA cell line in the presence of 0.5 nM R1881 - cell viability counter screen (AID 1259242); also: nearly all actives have a fitted effect of over 45% in size
Conditions: MDA-kb2 viability, CellTiter-Fluor protease fluorescence, 16 h; series mostly up to 92.4 µM; viability change, negative = cytotoxic: at the top concentration
Description: U.S. Tox21 Program National Center for Advancing Translational Sciences [NCATS] NIH Chemical Genomics Center [NCGC] U.S. Environmental Protection Agency [EPA] National Institutes of Environmental Health Sciences [NIEHS] National Toxicology Program [NTP] U.S. Food and Drug Administration [FDA] Tox21 Assay Overview: Androgen receptor (AR) is an important member of the nuclear receptor family. Its signaling plays a critical role in AR-dependent prostate cancer and other androgen related diseases. Considerable attention has been given in the past decades to develop methods to study and screen for the environmental chemicals that have the potential to interfere with metabolic homeostasis, reproduction, developmental and behavioral functions. Therefore AR binding assay for screening androgen antagonists can be used to identify potential endocrine disruptors. MDA-kb2 cells (from ATCC, deposited by Wilson et al.) were used to screen for AR inhibitors against Tox21 compound libraries. These cells are human breast carcinoma cells that were stably transfected with a luciferase reporter gene under control of the MMTV promoter that contains response elements for both androgen receptor (AR) and glucocorticoid receptor (GR). The current screening for identification of AR inhibitors against Tox21 libraries used lower concentration of (0.5 nM) R1881 as a stimulator. The cytotoxicity of the Tox21 compound libraries against MDA-kb2 cell line was tested by measuring live-cell protease activity using CellTiter-Fluor assay in the same wells.
Tox21 Assay Protocol Summary: MDA-kb2 cells (cells cultured without CO2) were dispensed at 3,000 cells/well in 4 uL of culture medium into white wall/solid-bottom 1536-well plates (Corning Life Sciences, Corning, NY) using a Multidrop Combi (ThermoFisher Scientific, Waltham, MA) dispenser. After the assay plates were incubated at a 37C and 0% CO2 for 5 hr, 23 nL of compounds dissolved in DMSO, positive controls or DMSO only was transferred to the assay plate by a Pintool station (Kalypsys, San Diego, CA). The transfer of compounds was followed by the addition of 1 uL of 0.5 nM (final concentration) agonist (R1881)/culture medium using a Flying Reagent Dispenser (FRD, Aurora Discovery, San Diego, CA). The plates were incubated at 37C and 0% CO2 for 16 hr. For cytotoxicity assay, 1 uL of CellTiter-Fluor reagent (Promega Corporation, Madison, WI) was added to each well using the FRD and after 30 min incubation at 37C and 0% CO2, The fluorescence intensity was measured using ViewLux plate reader (PerkinElmer, Shelton, CT).
% is scaled to controls: 0 for no effect and ±100 for the full control effect.

Structure (SMILES)	outcome	viability change, negative = cytotoxic [%]
C[C@]12CC[C@H]3[C@@H](CC[C@@]45O[C@@H]4C(O)=C(C#N)C[C@]35C)[C@@H]1CC[C@@H]2O	inactive	
OC(O)C(Cl)(Cl)Cl	inactive	
CCC(C)(CC)c1cc(NC(=O)c2c(OC)cccc2OC)on1	inactive	
CCCCN(CC)C(=O)SCCC	inactive	
Clc1cccc(Cl)c1Cl	inactive	
CCCCCCCCCl	inactive	
ClCc1cccnc1	inactive	
O=S(=O)(c1ccc(Cl)cc1)c1cc(Cl)c(Cl)cc1Cl	inactive	
Cc1[nH]c(=O)n(C(C)(C)C)c(=O)c1Cl	inactive	
[N-]=[N+]=[N-]	inactive	
CN(C)CCO	inactive	
ClCCBr	inactive	
CCOP(OCC)OCC	inactive	
CCCN(CCC)N=O	inactive	
[O-][Cl+2]([O-])O	inactive	
C=C(C)CCl	inactive	
O=S(=O)(c1ccc(O)cc1)c1ccc(O)cc1	inactive	
CCN(CC)c1ccccc1	inactive	
CCOP(=S)(OCC)Oc1cnc2ccccc2n1	inactive	
CCNc1nc(NC(C)(C)C)nc(SC)n1	inactive	

Structure (SMILES)	outcome	viability change, negative = cytotoxic [%]
c1cc2c3c(cccc3c1)CC2	inactive	
CC1C=[C-]C=C1.[C-]#[O+].[C-]#[O+].[C-]#[O+].[Mn]	inactive	
CCC[N+](=O)[O-]		0.586
Clc1ccccc1Cl	inactive	
CC(C)OC(=O)Nc1cccc(Cl)c1	inactive	
Cc1cccc([N+](=O)[O-])c1	inactive	
CC(C)(Cl)Cl	inactive	
O=c1[nH]c(=O)[nH]c(=O)[nH]1	inactive	
C=CCO	inactive	
C#CC(C)(C)NC(=O)c1cc(Cl)cc(Cl)c1	inactive	
CCCC1COC(Cn2cncn2)(c2ccc(Cl)cc2Cl)O1 (stereo not given)	inactive	
CC(C)C1(C)N=C(c2nc3ccccc3cc2C(=O)O)NC1=O (stereo not given)	inactive	
CON(C)C(=O)Nc1ccc(Cl)c(Cl)c1	inactive	
CN(C)[C@@H]1C(=O)C(C(N)=O)=C(O)[C@@]2(O)C(=O)C3=C(O)c4c(O)cccc4[C@@](C)(O)[C@H]3C[C@@H]12	inactive	
c1ccc2c(c1)oc1ccccc12	inactive	
C1CN2CCN1CC2	inactive	
NCC(O)c1ccc(O)cc1 (stereo not given)	inactive	
CCC[CH2][Sn]([Cl])([Cl])[Cl]	inactive	
CC(C)N1C(=O)c2ccccc2NS1(=O)=O	inactive	
Cc1ccc([N+](=O)[O-])cc1C	inactive	
